HSF1 activator: HSF-1 activators, primary screen, NIH3T3-HGL cells, MG132 stress, luminescence, single point; NIH3T3-HGL HSF-1 luciferase reporter, 8 h; 100% = twice DMSO control signal; activation, % at 9 µM; hit rate 1.7% among 300,000;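 active = mean replicate activation of at least 50% with a set share of replicates each reaching 50%; inconclusive = only one of those two conditions met; inactive = mean below 50% and too few replicates reaching it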;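 note: 0% = median of the neutral control wells and 100% = twice that signal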
AHR act: AHR activators, primary screen, cell-based, luminescence, luciferase reporter, human | Aryl hydrocarbon receptor (Homo sapiens), P35869 | AHR-responsive luciferase reporter cells | activation, % at 5 µM | hit rate 2.5% among 320,000; in the data active = activation above about 47%;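 note: 0% = vehicle wells and 100% = reference agonist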
GAA850 FXN act: FXN promoter activators, primary screen, cell-based, luciferase luminescence, HEK293 lucGAA850; HEK293 lucGAA850 FXN promoter luciferase reporter, 24 h; percent of 10 µM SAHA response; activation, % at 6 µM; hit rate 0.56% among 360,000; AID 540364, 2011;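 active = activation above the average of all compounds screened plus 3 SD, cutoff fixed separately per campaign, cut at about 7.5% in these data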;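 note: 0% = DMSO wells and 100% = 10 µM SAHA wells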
HSP90 refold inh: HSP90 inhibitors, primary screen, cell lysate, luminescence | hit rate 0.91% among 290,000 | Rabbit reticulocyte lysate, luciferase refolding luminescence, 3 h | inhibition, % at 5.6 µM | Heat shock protein HSP 90 (rabbit reticulocyte lysate; luciferase refolding);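 active = inhibition above the screen-wide mean plus 3 SD, computed separately per campaign, cut at about 16% in these data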;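 note: 0% = DMSO wells and 100% = 60 µM geldanamycin wells; inhibitors lower the luminescence because luciferase stays unfolded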
HSF1 inh: HSF1 inhibitors in luciferase reporter cells, primary screen, cell-based, NIH3T3, luminescence; AID 2098, 2009; NIH3T3-HGL HSE-luciferase, MG132-induced, luminescence 8 h; active compounds read low; activity change, negative = inhibition, % at 7.5 µM (by protocol); hit rate 0.77% among 300,000;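 active = more than half of replicate wells show activity change below -50%, luminescence cut by over half; inconclusive = some wells, but at most half, below -50%; inactive = no replicate well below -50%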;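 note: luciferase reports HSF-1 transcriptional activity via heat shock element; 0% = median of DMSO wells and -100% = zero luminescence signal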
NR0B1 inh: DAX1 (NR0B1) inhibitors, primary screen, cell-based, HEK293, Gal4-DAX1, luciferase luminescence; HEK293 Gal4-DAX1 luciferase reporter; inhibition, % at 6.75 µM; hit rate 0.99% among 340,000; AID 504766, 2011;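 active = inhibition above the mean over all tested compounds plus 3 SD, cut at about 4.2% in these data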;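 note: 0% = DAX1-transfected cells with DMSO and 100% = empty-vector control cells with DMSO; inhibition shows as a rise in luminescence from relieved DAX1 repression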
Target sequence (P51843 207-470 limits assumed): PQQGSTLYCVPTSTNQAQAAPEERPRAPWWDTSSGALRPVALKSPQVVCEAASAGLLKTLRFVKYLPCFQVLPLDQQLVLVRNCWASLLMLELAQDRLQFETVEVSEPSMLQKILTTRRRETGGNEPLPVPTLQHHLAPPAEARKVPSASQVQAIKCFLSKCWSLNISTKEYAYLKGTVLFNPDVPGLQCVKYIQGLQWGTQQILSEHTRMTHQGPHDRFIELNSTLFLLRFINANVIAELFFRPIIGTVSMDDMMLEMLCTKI
HSP90 inh confirm: HSP90 inhibitors, confirmation, cell lysate, luminescence; AID 1846, 2009; shares compounds with HSP90 refold inh; inhibition, % at 5.9 µM; rabbit reticulocyte lysate, luciferase refolding luminescence, 3 h; hit rate 64% among 2,300; in the data active = inhibition above about 18%;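 note: 0% = vehicle wells and 100% = reference inhibitor wells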
FLuc counter: firefly luciferase inhibitors, HSP90 counter-screen, confirmation, artefact control for HSP90 inhibitor project, biochemical, luminescence, triplicate; shares compounds with HSP90 refold inh; purified native firefly luciferase; inhibition, % at 5.9 µM; hit rate 48% among 2,300;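 active = inhibition above the mean inhibition of all tested sample wells plus 3 SD, cut at about 10% in these data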;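 note: 0% = DMSO with luciferase and 100% = wells lacking luciferase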
* = called active by the depositor; ? = inconclusive; · = not tested or not shown. This is a sample that favours compounds with a hit; in the whole collection about 5.9% have one here.

SMILES	HSF1 activator	AHR act	GAA850 FXN act	HSP90 refold inh	HSF1 inh	NR0B1 inh	HSP90 inh confirm	FLuc counter
Cc1ccc(C(=O)OCC(=O)NCc2ccccc2)s1	·	·	-0.1	·	·	1.5	·	·
Cc1cc(C(=O)Nc2ccc(N3CCCCC3)cc2)no1	23.8	-0.9	0.7	23.9*	10.3	1.0	49.7*	36.3*
O=C(O)c1ccc(N/N=C/c2ccc(OC(=O)c3cccc(Cl)c3)cc2)cc1	-59.4	-8.2	-8.5	42.6*	?	-2.6	85.2*	5.5
C/C(=C\c1ccccc1)C(=O)Nc1ccc(Cl)cn1	39.9	-0.9	3.0	17.8*	44.5	0.8	25.4*	21.1*
CC(=O)NC1=NN(c2ccccc2)C(=O)C1	-7.2	-0.9	0.1	18.2*	9.2	1.2	-7.0	-10.9
O=C(NNc1nc2ccccc2o1)c1ccccc1	-1.6	-5.9	0.6	20.3*	-9.4	·	27.8*	19.8*
Cc1ccc(C(=O)N2CCN(S(=O)(=O)c3ccc(C(C)C)cc3)CC2)s1	4.7	-0.5	3.0	·	-5.5	0.5	·	·
COc1ccc(C(=O)/C=C/c2ccc(OC)c(COc3ccc(F)cc3)c2)cc1	7.2	1.5	2.6	23.9*	12.8	-0.1	21.3*	-11.6
O=C(COC(=O)C12CC3CC(CC(O)(C3)C1)C2)Nc1cccc(Br)c1	·	·	1.9	·	·	0.5	·	·
CC(=O)NCCNC(=O)c1ccc(NC2=NC3CS(=O)(=O)CC3S2)cc1 (stereo unspecified)	-15.9	-2.0	-0.1	-0.2	-3.7	-0.9	·	·
CC(=O)N1C(=O)NC2=C(C(=O)CCC2)C1c1cccc([N+](=O)[O-])c1 (stereo unspecified)	15.4	-0.2	2.3	-4.5	0.4	-1.4	·	·
COc1cccc(C(=O)Nc2ccc(N3CCN(C(=O)c4cccs4)CC3)cc2)c1	-21.5	-3.9	-3.7	5.8	-11.4	-1.2	·	·
CCOC(=O)c1ccc(NC(=O)c2cccc(S(=O)(=O)N3CCN(C(C)=O)CC3)c2)cc1	0.7	-3.2	-1.4	-2.0	-7.6	-1.0	·	·
Cc1[nH]n(C(N)=S)c(=O)c1N=Nc1ccc([N+](=O)[O-])cc1Cl	25.3	·	-0.6	17.6*	2.0	2.4	-1.5	-19.5
Cc1ccccc1C(=O)Nc1ccc2c(c1)OCO2	37.5	7.9	-0.1	21.7*	16.7	-1.2	36.1*	15.4*
O=C(Cc1nn[nH]n1)Nc1ccc(F)cc1F	-4.9	0.7	2.3	8.3	-4.0	·	·	·
Cc1cc(N/N=C/c2ccncc2)nc2ccccc12	38.4	·	6.0	-0.2	11.7	3.2	·	·
CCOc1ccc(-c2nc(CN3CCCC(C(=O)N4CCOCC4)C3)c(C)o2)cc1 (stereo unspecified)	-45.6	7.1	-1.1	18.5*	-30.0	1.8	24.4*	-2.8
Cc1cc(C(=O)Nc2ccc3c(c2)OCCO3)ccc1[N+](=O)[O-]	24.6	-2.6	1.2	28.4*	5.2	-3.8	59.3*	51.2*
O=C(O)c1cccc(-c2nnn(Cc3ccccc3)n2)c1	-12.4	0.0	4.4	28.7*	3.4	-1.3	35.1*	40.7*
N#CC1=C(N)Oc2c(ccc3ccccc23)C1c1cccs1 (stereo unspecified)	35.4	39.0	·	2.8	21.5	·	·	·
CC(C)[C@H](NC(=O)c1ccc(Cl)cc1Cl)C(=O)NNc1cccc(C(=O)O)c1	-8.3	-1.4	2.8	·	-8.3	-2.3	·	·
CC(C)(O)C1Cc2cc(/C=C/C(=O)O)c(O)cc2O1 (stereo unspecified)	-10.0	·	2.2	27.5*	-1.0	·	5.5	-8.2
Cc1cccc(NC(=S)N2CCN(S(C)(=O)=O)CC2)c1	-8.6	-1.3	-2.9	0.1	5.9	1.3	·	·
CCCCc1nnc(NC(=O)c2oc3ccc(OC)cc3c2C)s1	11.6	-6.8	-0.9	·	4.2	-0.3	·	·
SMILES	HSF1 activator	AHR act	GAA850 FXN act	HSP90 refold inh	HSF1 inh	NR0B1 inh	HSP90 inh confirm	FLuc counter
COc1cc(/C=C2/CCCC(C(=O)C(F)(F)F)=C2O)ccc1O	-15.9	1.4	-1.0	-3.3	-11.5	1.2	·	·
CC(C)c1ccc(NCCC(=O)c2cccs2)cc1	-18.8	-3.3	-1.4	28.8*	-9.2	4.0	34.8*	-8.6
COc1cc(/C=C/c2nc3ccccc3c(=O)[nH]2)cc(OC)c1OC	-4.2	23.1	0.5	0.2	-1.9	-3.2	·	·
O=C(OCC#CCSc1nnc(-c2cccc3ccccc23)o1)c1cc2ccccc2o1	·	-0.6	0.6	·	·	1.3	·	·
Cc1ccc(C(=O)Nc2ccc3c(c2)CCC3)cc1	-26.2	-3.7	-0.8	25.4*	-3.1	-4.2	70.9*	67.3*
COc1cccc(CNC(=O)C2=C(C)C(=O)OC23CCC(C)CC3)c1 (stereo unspecified)	-4.3	4.5	1.2	34.9*	-3.7	-1.0	-2.0	-3.8
Cc1nc(SCc2nc3ccc(C(F)(F)F)cc3[nH]2)c2oc3ccccc3c2n1	·	19.4	2.4	·	·	-0.7	·	·
CCCCC(=O)N(C)c1c(C)nc2ccc(C(=O)N3CCN(S(=O)(=O)CC)CC3)cn12	·	·	0.6	·	·	·	·	·
CCCCCCNC(=O)O[C@H]1C[C@@H]2C(=O)N(c3ccccc3)C(=O)[C@@H]2[C@@H]2CN(S(=O)(=O)c3ccc(C)cc3)C[C@]12O	·	·	0.0	·	·	2.5	·	·
CC(C)c1ccc2oc(-c3cc(N)ccc3O)nc2c1	-43.7	69.6*	-5.1	45.6*	-40.8	-1.2	79.5*	79.0*
c1csc(-c2ccc(N3CCOCC3)nn2)c1	19.2	0.1	2.0	27.6*	7.7	-0.1	33.8*	16.6*
COc1ccc(C(=O)NCCC2=CCCCC2)cc1	6.2	-4.7	-3.8	31.9*	-4.1	-3.0	53.6*	48.4*
NCCCCC(=O)O	·	-2.9	0.1	·	·	-0.7	·	·
O=C1CCCCC1Nc1ccc(Br)cc1 (stereo unspecified)	·	·	0.3	·	·	2.5	·	·
CCNC(=O)C1CCCN(C(=O)c2cc(C)oc2C)CC1 (stereo unspecified)	·	·	0.8	·	·	·	·	·
O=C(O)C1CC=CCC1C(=O)Nc1ccc2c(c1)OCCO2 (stereo unspecified)	-67.7	-1.1	-11.2	38.2*	-62.0*	-1.4	1.4	8.4
CCCn1cc(SCC(=O)Nc2nnc(C)s2)c2ccccc21	-17.0	20.2	0.2	-3.8	-2.6	0.8	·	·
CCCOc1cccc(C(=O)Nc2ccc3c(c2)OCCO3)c1	39.4	6.6	2.8	20.8*	25.3	-0.2	40.4*	24.6*
